From PubChem BioAssay (Tox21)
Several values for one entry are separate records, joined by “and”; a condition that tells them apart may be missing. Identical values can stand only once. Results filed as inconclusive are left out. Activity calls are given as the source filed them. Unless noted, calls come from the whole dose curve; as a rule, active = well fitted curve in the direction sought with a large enough effect in the repeat runs; inconclusive = weak or mixed curves; inactive = no such curve, though single readings can be large; an effect the other way counts as inactive or inconclusive.

What was measured:
[1] = qHTS assay for small molecules that induce genotoxicity in human embryonic kidney cells expressing luciferase-tagged ATAD5 (AID 651632); note: nearly all actives have a fitted effect of over 15% in size
Summary of the method: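 Genotoxicity read-out via ATAD5-luciferase: HEK293T cells, 16 hr compound incubation at 37C, Amplite detection.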

[2] = qHTS assay for small molecules that induce genotoxicity in human embryonic kidney cells expressing luciferase-tagged ATAD5 - cell viability (AID 651634; calls by dose curve; note: nearly all actives have a fitted effect of over 25% in size; note: potency is the fitted concentration of half-maximal effect)
Summary of the method: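 Live-cell protease activity (CellTiter-Fluor, fluorescence) indicates viability. HEK293T cells with luciferase-tagged ATAD5; 15.5 hr compound treatment at 37C.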

[3] = qHTS assay for small molecule disruptors of the mitochondrial membrane potential - cell viability (AID 720634; calls by dose curve; note: nearly all actives have a fitted effect of over 20% in size; note: potency is the fitted concentration of half-maximal effect;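 for activity change, negative = cytotoxicity: human HepG2 liver cancer cells; series mostly up to about 83 µM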)
Summary of the method: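 Human hepatoma HepG2 cells were treated for 1 hr with test chemicals, then given m-MPI dye and CellTiter-Glo. Cell viability reflects luminescence proportional to cellular ATP.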

[4] = qHTS assay for small molecule disruptors of the mitochondrial membrane potential (AID 720635); note: potency is the fitted concentration of half-maximal effect
Summary of the method: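 HepG2 cells (2,000/well) attached overnight at 37C, then took compound for 1 hr at 37C, 5% CO2. Mito-MPS dye was added for 30 min; fluorescence was read at 490/535 nm (monomers) and 540/590 nm (aggregates).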

[5] = qHTS assay to test for compound auto fluorescence at 535 nm (green) in HepG2 cells (AID 720675)
[6] = qHTS assay to test for compound auto fluorescence at 460 nm (blue) in HEK293 cells (AID 720678)
Summary of the method: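 Measured: blue fluorescence (Ex 405/Em 460 nm) of compound-treated HEK293 cells, incubated overnight at 37C with 5% CO2 and scaled to triamterene equivalents.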

[7] = qHTS assay to test for compound auto fluorescence at 590 nm (red) in HEK293 cells (AID 720679)
Summary of the method: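 Using HEK293 cells at 2,000 per well, the screen added 23 nL of each compound after cell attachment and incubated overnight (37C, 5% CO2). The plate reader then captured red-label fluorescence, Ex/Em 540/590nm.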

[8] = qHTS assay to test for compound auto fluorescence at 590 nm (red) in HepG2 cells (AID 720674)
Summary of the method: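 Intrinsic compound fluorescence in the red window (Ex/Em 540/590 nm) is measured in attached HepG2 cells exposed for 1 hr, DMSO vehicle as baseline, benchmarked to Rose Bengal sodium.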

[9] = qHTS assay for small molecule agonists of the p53 signaling pathway - cell viability (AID 651633; calls by dose curve;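 note: p53RE-bla HCT reporter cells with a stable beta-lactamase p53 reporter; series mostly up to about 83 µM; nearly all actives have a fitted effect of over 30% in size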)
Summary of the method: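 p53RE-bla cells, seeded at 4,000 per well and rested 5 h at 37 C/5% CO2, received compounds in DMSO for 16 h at 37 C. CellTiter-Glo was then added, and luminescence was read after 30 min at room temperature to gauge cytotoxicity.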
% is set by controls: 0 for no effect and ±100 for the full control effect.

CC1CCC(=O)C1=O (stereo not given)
inactive: Potency [1] | Potency [2] | Potency [3] | Potency [4] | Potency [5] | outcome [6] | Potency [7]

CCc1c(C(=O)NN2CCCCC2)nn(-c2ccc(Cl)cc2Cl)c1-c1ccc(Br)cc1
active: Potency [4] 24.3 µM
inactive: Potency [1] | Potency [2] | Potency [3] | Potency [8] | Potency [5] | outcome [6] | Potency [7]

CC(C)O.CC(C)O.CCOC(=O)/C=C(\C)O.CCOC(=O)/C=C(\C)O.[Ti]
inactive: Potency [2] | Potency [8] | Potency [5] | outcome [6] | Potency [7]

CCCCCCCCCCO[C@@H]1O[C@H](CO)[C@@H](O)[C@H](O)[C@H]1O
inactive: Potency [1] | Potency [2] | Potency [3] | Potency [8] | Potency [5] | outcome [6] | Potency [7]

Cc1[nH]c(C)c(Cl)c(=O)c1Cl
inactive: Potency [1] | Potency [2] | Potency [3] | Potency [4] | outcome [6] | Potency [7]

C=CC(=O)OCCOCCOC(=O)C=C
active: Potency [2] 61.4 µM
inactive: Potency [3] | Potency [4] | Potency [8] | Potency [5] | outcome [6] | Potency [7]

CC(C)(CO)[N+](=O)[O-]
inactive: Potency [1] | Potency [2] | Potency [3] | Potency [8] | outcome [6] | Potency [7]

Cc1cccc(C)c1OCC(=O)N[C@@H](Cc1ccccc1)[C@@H](O)C[C@H](Cc1ccccc1)NC(=O)[C@H](C(C)C)N1CCCNC1=O
inactive: Potency [1] | Potency [3] | Potency [8] | Potency [5] | outcome [6] | Potency [7]

Nc1ncn([C@H]2C[C@H](O)[C@@H](CO)O2)c(=O)n1
inactive: Potency [9] | Potency [2] | Potency [8] | Potency [5] | outcome [6] | Potency [7]

C=CCOc1ccccc1OCC(O)CNC(C)C (stereo not given)
inactive: Potency [1] | Potency [2] | Potency [3] | fluorescence, relative to Rose Bengal [8] -0.0179% [at 18.6 µM] | fluorescence, % of fluorescein control [5] 0.095% [at 18.6 µM] | fluorescence, % of triamterene [6] 0.0129% [at 18.6 µM] | fluorescence, % of fluorescent control [7] 0.157% [at 18.6 µM]

COc1cc(Cl)ccc1Oc1ccc(Cl)cc1Cl
inactive: Potency [1] | Potency [5] | outcome [6] | Potency [7]
active: Potency [4] 23.6 µM

CCC(C)c1cc(C(C)(C)C)c(O)c(C(C)(C)C)c1 (stereo not given)
inactive: Potency [1] | Potency [2] | Potency [8] | Potency [5] | outcome [6] | Potency [7]
active: Potency [4] 21.3 µM

CC(C)C[C@H]1C(=O)N2CCC[C@H]2[C@]2(O)O[C@](NC(=O)[C@@H]3C=C4c5cccc6[nH]c(Br)c(c56)C[C@H]4N(C)C3)(C(C)C)C(=O)N12
active: Potency [4] 10.6 µM and 8.23 µM
inactive: Potency [1] | Potency [3] | Potency [8] | Potency [5] | outcome [6] | Potency [7]

CN(C)c1ccc(/C=C/c2ccc([N+](=O)[O-])cc2)cc1
inactive: activity, negative = cytotoxicity [2] 49.6% [at 8.08 µM] | activity change, negative = cytotoxicity [3] -8.24% [at 8.08 µM] | fluorescence, relative to Rose Bengal [8] 0% [at 3.72 µM] | fluorescence, % of fluorescein control [5] -0.0437% [at 3.72 µM] | fluorescence, % of triamterene [6] 0.0267% [at 3.72 µM] | fluorescence, % of fluorescent control [7] 0.111% [at 3.72 µM]

CCO[Si](CCCCl)(OCC)OCC
active: Potency [4] 48.1 µM
inactive: Potency [1] | Potency [2] | Potency [3] | Potency [8] | Potency [5] | outcome [6] | Potency [7]

CCCCCCCC#N
inactive: Potency [1] | Potency [3] | Potency [4] | Potency [8] | Potency [5] | outcome [6] | Potency [7]

Cc1c(N)cccc1[N+](=O)[O-]
inactive: Potency [1] | Potency [3] | Potency [4] | Potency [8] | Potency [5] | outcome [6] | Potency [7]

O=C1C(O)=C(O)C(=O)C(O)=C1O
inactive: Potency [1] | Potency [2] | Potency [3] | Potency [4] | Potency [8] | Potency [5] | outcome [6] | Potency [7]

C1CCCNCCC1
inactive: Potency [1] | Potency [2] | Potency [3] | Potency [4] | Potency [8] | outcome [6] | Potency [7]

CCCNCC(O)COc1ccccc1C(=O)CCc1ccccc1 (stereo not given)
inactive: Potency [9] | Potency [3] | Potency [8] | Potency [5] | outcome [6] | Potency [7]

O=C(CS)Nc1ccccc1
inactive: Potency [1] | Potency [5] | outcome [6] | Potency [7]

CCO[C@H](Cc1ccc(OCCc2ccc(OS(C)(=O)=O)cc2)cc1)C(=O)O
inactive: Potency [1] | Potency [2] | Potency [3] | Potency [4] | Potency [8] | Potency [5] | outcome [6] | Potency [7]

Nc1ccc(N)c2c1C(=O)c1ccccc1C2=O
active: Potency [2] 27.3 µM
inactive: Potency [1] | Potency [8] | outcome [6] | Potency [7]

Cc1cccc(Nc2ccccc2)c1
inactive: Potency [9] | Potency [3] | Potency [5] | outcome [6] | Potency [7]
active: Potency [4] 43.3 µM

OCCN1CCN(CCCN2c3ccccc3C=Cc3ccccc32)CC1
inactive: Potency [1] | Potency [3] | Potency [8] | Potency [5] | outcome [6] | Potency [7]

O=C(Nc1ccccc1)c1ccccc1O
active: Potency [3] 27.3 µM | Potency [4] 2.43 µM
inactive: Potency [1] | Potency [8] | Potency [5] | outcome [6] | Potency [7]

COc1cc(Cl)c(OC)cc1N
inactive: Potency [2] | Potency [3] | Potency [5] | outcome [6] | Potency [7]

CN(C)CCCN1c2ccccc2Sc2ccccc21
inactive: Potency [1] | Potency [3] | fluorescence, relative to Rose Bengal [8] 0.23% [at 18.6 µM] | fluorescence, % of fluorescein control [5] -0.18% [at 18.6 µM] | fluorescence, % of triamterene [6] 0.0346% [at 18.6 µM] | fluorescence, % of fluorescent control [7] -0.0069% [at 18.6 µM]
